# Pol iota inh – DNA polymerase iota (human) inhibition | Pol iota fluorescent replication assay, 10 min | actives 1% (n = 390,000) | Potency, µM (highest dose often 115 µM), for inactives: at the top dose activity, negative = inhibition, usual class: inhibitors | AID 588590 | Q9UNA4; note: potency is the fitted concentration of half-maximal effect
#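 Fluorescent replication assay read twice, at 0 min and 10 min after adding 50 nM (final) substrate. Enzyme (10 nM) and compounds were first incubated 15 min at room temperature; enzyme-free buffer wells were negative controls.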
# FEN1 inhibitor – blocks human flap endonuclease 1. AID 588795. Recombinant FEN1 flap cleavage, fluorescence, 15 min. actives 0.35% (n = 390,000). Potency, µM (top dose mostly 114 µM), inactives show at the highest dose activity change, negative = inhibition, hits mostly inhibitors. P39748; note: potency is the fitted concentration of half-maximal effect; % is set by controls: 0 for no effect and ±100 for the full control effect; nearly all actives have a fitted effect of over 65% in size
#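 Recombinant FEN1 (10 nM) was preincubated with pin-transferred compounds for 15 min at room temperature, then flap DNA substrate (50 nM final) was added. Plates were read at 0 and 15 min, and normalized concentration–response data were fitted to a four-parameter Hill equation.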
# Pol eta inh-1 – blocks human DNA polymerase eta activity; Q9Y253; recombinant Pol eta, fluorescent DNA replication assay; Potency, µM (top dose mostly 114 µM), inactives show at the top dose activity change, negative = inhibition, actives largely listed as inhibitors; actives 1.2% (n = 390,000); AID 588591; note: potency is the fitted concentration of half-maximal effect; % is set by controls: 0 for no effect and ±100 for the full control effect
# Target sequence (Q9Y253 whole entry, looked up): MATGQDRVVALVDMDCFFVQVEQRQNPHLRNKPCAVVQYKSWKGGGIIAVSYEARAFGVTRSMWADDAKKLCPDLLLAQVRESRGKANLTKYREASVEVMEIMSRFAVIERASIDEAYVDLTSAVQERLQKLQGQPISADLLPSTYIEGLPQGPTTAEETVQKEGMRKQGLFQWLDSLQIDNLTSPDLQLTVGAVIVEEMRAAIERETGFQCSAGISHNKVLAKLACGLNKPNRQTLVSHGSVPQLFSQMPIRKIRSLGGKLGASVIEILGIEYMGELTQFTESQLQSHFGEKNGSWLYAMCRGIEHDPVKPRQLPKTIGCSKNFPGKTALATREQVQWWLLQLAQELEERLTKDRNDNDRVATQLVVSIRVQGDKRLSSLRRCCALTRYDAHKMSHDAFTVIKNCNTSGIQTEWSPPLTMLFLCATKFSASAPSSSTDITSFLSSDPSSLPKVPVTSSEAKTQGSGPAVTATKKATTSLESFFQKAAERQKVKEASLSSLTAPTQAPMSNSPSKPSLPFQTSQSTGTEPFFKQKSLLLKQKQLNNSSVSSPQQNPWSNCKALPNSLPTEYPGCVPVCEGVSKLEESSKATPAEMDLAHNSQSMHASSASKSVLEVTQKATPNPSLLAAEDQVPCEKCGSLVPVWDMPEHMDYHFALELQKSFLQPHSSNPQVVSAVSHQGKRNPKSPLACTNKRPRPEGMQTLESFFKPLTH
#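 Fluorescent replication assay: 50 nM final substrate added after a 15 min room-temperature compound preincubation with 10 nM enzyme. Signal taken at 0 min and again at 10 min.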
# Tb PGK inh – inhibitors of T. brucei phosphoglycerate kinase. Potency, µM (highest dose often 57.5 µM), without a hit: top-dose activity change, negative = inhibition, usual class: inhibitors. actives 0.043% (n = 380,000). PGK/GAPDH coupled, Kinase-Glo luminescence, 60 min. P07378; note: potency is the fitted concentration of half-maximal effect; % is set by controls: 0 for no effect and ±100 for the full control effect; nearly all actives have a fitted effect of over 60% in size
#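 Recombinant glycosomal PGK reaction used 1,3-bisphosphoglycerate generated in-well by GAPDH (100nM final) in 100mM TEA pH 7.6, 5mM MgCl2, 0.01% Tween-20. After 60 minutes at room temperature, ATP was read by Kinase-Glo Plus luminescence end-point.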
# Pol kappa inh-1 – DNA polymerase kappa (human) inhibition; Q9UBT6; purified Pol kappa, fluorescent DNA synthesis assay, 10 min; Potency, µM (highest dose often 107 µM), inactives show top-dose activity, negative = inhibition, actives largely listed as inhibitors; actives 0.53% (n = 400,000); AID 588579; note: potency is the fitted concentration of half-maximal effect; % is set by controls: 0 for no effect and ±100 for the full control effect
#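 Fluorescent qHTS in 1536-well format: enzyme (10 nM) and compound sat 15 min at room temperature before 50 nM substrate (final) was added. Signal taken at 0 and 10 min; no-enzyme buffer wells were negative controls.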
# POLB inh – blocks human DNA polymerase beta activity. Potency, µM (series often up to 114 µM), without a hit: at the highest dose activity change, negative = inhibition, actives largely listed as inhibitors. actives 1.3% (n = 340,000). AID 485314. Pol beta primer extension/strand displacement, fluorescence kinetic; note: potency is the fitted concentration of half-maximal effect; % is set by controls: 0 for no effect and ±100 for the full control effect
#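 Reaction started by 50 nM substrate onto compound-treated Pol beta (10 nM, 15 min preincubation, room temperature); plates read at 0 min and 10 min. Normalized concentration-effect data fitted by four-parameter Hill equation.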
# TbPGK inh – blocks T. brucei phosphoglycerate kinase; Potency, µM (top dose mostly 57.5 µM), for inactives: at the highest dose activity change, negative = inhibition, usual class: inhibitors; shares compounds with Pol kappa inh-1; actives 79% (n = 500); TbPGK coupled GAPDH assay, Kinase-Glo luminescence; note: potency is the fitted concentration of half-maximal effect; % is set by controls: 0 for no effect and ±100 for the full control effect; nearly all actives have a fitted effect of over 65% in size
# Pol iota confirm – Inhibitors of human DNA polymerase iota, confirmation | Potency, µM, hits mostly inhibitors | shares compounds with Pol kappa inh-1 | actives 77% (n = 1,500) | Pol iota primer extension, TAMRA/BHQ fluorescence; note: potency is the fitted concentration of half-maximal effect
# GALK inh confirm – confirmation of human galactokinase (GALK) inhibitors | Potency, µM (top dose mostly 115 µM), without a hit: at the highest dose activity, negative = inhibition, usual class: inhibitors | shares compounds with Pol eta inh-1 | AID 2015 | actives 70% (n = 150) | purified GALK, Kinase-Glo ATP depletion luminescence
# Redox cycling – generates H2O2 by redox cycling, flagging GALK artifacts. actives 40% (n = 150). Phenol red-HRP H2O2 redox cycling, absorbance 600 nm. Potency, µM (series often up to 115 µM), for inactives: at the highest dose activity change, negative = H2O2 signal, usual class: inhibitors. shares compounds with Pol eta inh-1
# HEK293 tox – reduces HEK-293 cell viability in GALK counter-screen | shares compounds with Pol eta inh-1 | HEK-293 viability, ATP luminescence (CellTiter-Glo), 24/48 h | Potency, µM (top dose mostly 46.1 µM), for the others: at the highest dose activity change, negative = cytotoxicity, actives largely listed as inhibitors | actives 10% (n = 170) | AID 2547; note: potency is the fitted concentration of half-maximal effect; % is set by controls: 0 for no effect and ±100 for the full control effect
# Pol kappa inh-2 – Pol kappa (human) inhibition, cherry-pick confirmation; shares compounds with Pol eta inh-1; purified Pol-kappa, fluorescent strand-displacement substrate; Potency, µM, usual class: inhibitors; actives 76% (n = 920); AID 720501; note: potency is the fitted concentration of half-maximal effect
# Pol eta inh-2 – Pol eta (human) inhibition, cherry-pick confirmation; actives 64% (n = 2,600); Pol eta primer extension, TAMRA/BHQ fluorescence, 10 min; Potency, µM, actives largely listed as inhibitors; shares compounds with Pol eta inh-1; note: potency is the fitted concentration of half-maximal effect
# Active calls of the source: *; ? = inconclusive; · = no result given; [ ] = remark or other dose. Shown are actives, neighbours in structure and some others; about 2.4% of the full set was active somewhere. Calls come from the whole dose curve; as a rule, active = well fitted curve in the direction sought with a large enough effect; inconclusive = small, poorly fitted or top-dose-only effect, or another doubt; inactive = no such curve, though single readings can be large; an effect the other way counts as inactive or inconclusive.
SMILES,Pol iota inh,FEN1 inhibitor,Pol eta inh-1,Tb PGK inh,Pol kappa inh-1,POLB inh,Pol iota confirm,Pol eta inh-2,others
O=C(O)CCc1ccc(S(=O)(=O)Nc2cc(C(F)(F)F)ccc2N2CCCC2)cc1,25µM*,-8%,22µM*,-6%,?,·,·,60*,Pol kappa inh-2=?
CCCN(C(=O)Cn1ncc2c1-c1ccccc1OC2)c1cccc(C)c1,-1%,2%,-13%,9%,-3%,-25%,·,·,
COc1ccc(C(=O)NC2CC2)cc1OC1CCN(Cc2cc(C)c(C)cc2C)CC1,13%,7%,-25%,-1%,-4%,6%,·,·,
CC1=C/C(=C(/c2cc(C)c(O)c(Br)c2)c2ccccc2S(=O)(=O)O)C=C(Br)C1=O,?,?,35µM*,?,?,-27%,·,·,TbPGK inh=18µM*
CCCCOc1ccc(C(=O)N(Cc2ccco2)Cc2ccco2)cc1,?,-9%,32µM*,-9%,-37%,22µM*,67*,54*,Pol kappa inh-2=15*
COc1cc2c(cc1OC)C(=O)C(Br)CC2 (stereo unspecified),·,·,20µM*,?,·,·,67*,?,
CC1(C)C=C2C(=NN(c3ccccc3)C(N)=C2C#N)CO1,14µM*,0%,18µM*,5%,-3%,-13%,?,·,GALK inh confirm=27µM*;Redox cycling=12µM*;HEK293 tox=1%
COc1ccccc1/C=N/N1C(=O)c2cccc3cccc(c23)C1=O,44%,-2%,-10%,-3%,-14%,-2%,·,·,
Nc1c(/C=C2/C=CC(=O)C(O)=C2)c(=O)nc2sc(CC(=O)N3CCCC3)nn12,3.2µM*,?,4µM*,?,?,7.9µM*,24*,5.4*,
Cc1c(CCC(=O)NCCCCCC(=O)O)c(=O)oc2cc3occ(-c4ccccc4)c3cc12,45µM*,?,22µM*,-9%,?,?,·,54*,Pol kappa inh-2=?
COc1ccccc1NC(=O)c1cnc(SCC(=O)N2CCOCC2)n(C)c1=O,12%,-10%,?,-9%,-4%[60.1 µM],4%,?,·,
COc1cccc2sc(NN)nc12,41%,-19%,2%,-10%,-7%,-8%,·,·,
